Results taken from ChEMBL document CHEMBL2218924, “A broad activity screen in support of a chemogenomic map for kinase signalling research and drug discovery” (Biochem J, 2013).

Tests used:
[1] = target: Homeodomain-interacting protein kinase 3 (Homo sapiens) (UniProt Q9H422); details: at 10 µM
[2] = target: T1, Serine/threonine-protein kinase haspin (Homo sapiens) (UniProt Q8TF76); details: at 1 µM
T1 sequence (whole entry): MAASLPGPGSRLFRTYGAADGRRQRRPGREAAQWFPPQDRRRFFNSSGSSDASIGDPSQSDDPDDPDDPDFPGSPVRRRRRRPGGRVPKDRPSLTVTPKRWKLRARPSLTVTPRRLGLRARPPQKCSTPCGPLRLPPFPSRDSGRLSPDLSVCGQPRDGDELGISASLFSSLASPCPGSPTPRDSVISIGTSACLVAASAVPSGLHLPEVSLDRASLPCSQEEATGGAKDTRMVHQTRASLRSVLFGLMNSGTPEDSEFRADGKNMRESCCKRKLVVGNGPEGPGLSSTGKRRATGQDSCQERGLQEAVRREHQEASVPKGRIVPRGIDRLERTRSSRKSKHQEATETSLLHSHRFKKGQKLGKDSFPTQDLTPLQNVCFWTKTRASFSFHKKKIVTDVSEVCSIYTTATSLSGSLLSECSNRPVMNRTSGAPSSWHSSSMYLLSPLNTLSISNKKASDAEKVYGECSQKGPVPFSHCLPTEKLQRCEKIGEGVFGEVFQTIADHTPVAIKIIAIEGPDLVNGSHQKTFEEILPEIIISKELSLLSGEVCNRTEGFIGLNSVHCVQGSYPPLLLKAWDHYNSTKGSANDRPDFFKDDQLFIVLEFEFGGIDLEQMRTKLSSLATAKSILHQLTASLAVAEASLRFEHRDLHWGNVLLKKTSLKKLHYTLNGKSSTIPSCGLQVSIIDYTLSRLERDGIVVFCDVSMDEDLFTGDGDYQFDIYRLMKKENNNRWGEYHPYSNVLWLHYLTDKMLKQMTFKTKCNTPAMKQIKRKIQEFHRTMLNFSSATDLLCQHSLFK

[3] = target: T1, Serine/threonine-protein kinase haspin (Homo sapiens); details: at 10 µM
[4] = target: Tyrosine-protein kinase HCK (Homo sapiens) (UniProt P08631); details: at 1 µM
[5] = target: Tyrosine-protein kinase HCK (Homo sapiens) (UniProt P08631); details: at 10 µM
[6] = target: Insulin-like growth factor 1 receptor (Homo sapiens) (UniProt P08069); details: at 1 µM
[7] = target: Tyrosine-protein kinase HCK (Homo sapiens) (UniProt P08631); details: at 1 µM; remark: listed apart in the source
[8] = target: Tyrosine-protein kinase HCK (Homo sapiens) (UniProt P08631); details: at 10 µM; remark: listed apart in the source
[9] = target: Insulin-like growth factor 1 receptor (Homo sapiens) (UniProt P08069); details: at 10 µM
[10] = target: T2, Protein kinase C zeta type (Homo sapiens) (UniProt Q05513); details: at 10 µM
T2 sequence (whole entry): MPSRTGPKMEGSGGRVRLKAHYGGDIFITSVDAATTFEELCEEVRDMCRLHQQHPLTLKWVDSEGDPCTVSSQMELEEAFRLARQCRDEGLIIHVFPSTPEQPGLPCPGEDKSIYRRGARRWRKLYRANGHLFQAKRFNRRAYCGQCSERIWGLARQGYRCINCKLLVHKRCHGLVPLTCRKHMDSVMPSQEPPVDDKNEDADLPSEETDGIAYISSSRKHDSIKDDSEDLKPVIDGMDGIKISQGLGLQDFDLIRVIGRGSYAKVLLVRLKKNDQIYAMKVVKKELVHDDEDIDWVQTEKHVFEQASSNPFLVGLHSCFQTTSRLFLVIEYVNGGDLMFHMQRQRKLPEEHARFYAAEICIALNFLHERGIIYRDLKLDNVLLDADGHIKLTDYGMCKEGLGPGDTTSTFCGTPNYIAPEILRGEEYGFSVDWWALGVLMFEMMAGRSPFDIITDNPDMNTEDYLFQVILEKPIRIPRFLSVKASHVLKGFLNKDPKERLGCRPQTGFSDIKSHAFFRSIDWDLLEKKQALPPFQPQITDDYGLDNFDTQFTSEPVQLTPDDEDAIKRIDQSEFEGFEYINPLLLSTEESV

Chain of Tyrosine-protein kinase HCK (Homo sapiens) (P08631 2-526 limits assumed): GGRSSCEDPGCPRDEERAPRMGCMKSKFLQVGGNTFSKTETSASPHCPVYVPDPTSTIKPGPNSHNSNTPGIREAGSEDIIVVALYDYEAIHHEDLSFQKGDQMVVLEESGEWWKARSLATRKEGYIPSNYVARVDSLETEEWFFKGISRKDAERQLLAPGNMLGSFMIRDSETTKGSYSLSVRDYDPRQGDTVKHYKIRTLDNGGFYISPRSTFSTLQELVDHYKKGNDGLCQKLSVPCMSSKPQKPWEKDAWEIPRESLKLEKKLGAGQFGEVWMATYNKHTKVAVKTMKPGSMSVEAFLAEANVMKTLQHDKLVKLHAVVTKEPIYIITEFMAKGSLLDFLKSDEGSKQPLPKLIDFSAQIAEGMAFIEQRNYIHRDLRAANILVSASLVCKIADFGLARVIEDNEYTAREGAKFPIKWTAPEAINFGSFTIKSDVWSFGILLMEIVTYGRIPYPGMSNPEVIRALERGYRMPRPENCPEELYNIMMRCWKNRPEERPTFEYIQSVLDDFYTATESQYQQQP
Chain of Homeodomain-interacting protein kinase 3 (Homo sapiens) (Q9H422 whole entry, looked up): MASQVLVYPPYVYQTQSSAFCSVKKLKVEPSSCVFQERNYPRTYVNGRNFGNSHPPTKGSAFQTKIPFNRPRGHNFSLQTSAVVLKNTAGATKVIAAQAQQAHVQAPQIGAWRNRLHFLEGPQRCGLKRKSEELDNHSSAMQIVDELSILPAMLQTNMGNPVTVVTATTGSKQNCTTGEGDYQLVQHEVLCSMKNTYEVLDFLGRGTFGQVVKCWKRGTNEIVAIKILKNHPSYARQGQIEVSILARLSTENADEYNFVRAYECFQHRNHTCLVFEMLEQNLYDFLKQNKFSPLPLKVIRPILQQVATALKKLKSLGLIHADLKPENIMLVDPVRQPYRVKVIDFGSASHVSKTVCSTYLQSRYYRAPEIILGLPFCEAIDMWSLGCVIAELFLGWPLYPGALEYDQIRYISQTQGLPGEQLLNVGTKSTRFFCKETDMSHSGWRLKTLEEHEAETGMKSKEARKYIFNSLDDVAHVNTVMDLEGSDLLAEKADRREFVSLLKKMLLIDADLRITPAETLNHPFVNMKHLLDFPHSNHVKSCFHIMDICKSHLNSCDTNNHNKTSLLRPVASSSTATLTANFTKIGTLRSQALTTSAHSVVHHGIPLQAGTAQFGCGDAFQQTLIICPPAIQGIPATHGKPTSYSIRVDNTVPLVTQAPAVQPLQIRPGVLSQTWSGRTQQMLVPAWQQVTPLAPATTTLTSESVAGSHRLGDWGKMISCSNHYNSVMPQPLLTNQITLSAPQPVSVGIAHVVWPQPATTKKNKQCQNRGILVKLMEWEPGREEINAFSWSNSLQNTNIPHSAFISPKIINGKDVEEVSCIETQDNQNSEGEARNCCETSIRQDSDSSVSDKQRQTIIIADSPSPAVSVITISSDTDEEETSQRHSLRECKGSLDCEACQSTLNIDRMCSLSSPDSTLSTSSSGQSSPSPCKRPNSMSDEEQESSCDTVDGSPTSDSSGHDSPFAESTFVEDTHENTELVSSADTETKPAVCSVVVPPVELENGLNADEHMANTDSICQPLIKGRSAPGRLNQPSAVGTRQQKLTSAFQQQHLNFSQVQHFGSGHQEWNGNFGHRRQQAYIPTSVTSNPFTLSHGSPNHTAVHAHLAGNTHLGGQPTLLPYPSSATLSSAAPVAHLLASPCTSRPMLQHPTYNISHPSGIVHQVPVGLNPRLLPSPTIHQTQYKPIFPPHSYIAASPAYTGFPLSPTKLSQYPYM
Chain of Insulin-like growth factor 1 receptor (Homo sapiens) (P08069 31-736 limits assumed): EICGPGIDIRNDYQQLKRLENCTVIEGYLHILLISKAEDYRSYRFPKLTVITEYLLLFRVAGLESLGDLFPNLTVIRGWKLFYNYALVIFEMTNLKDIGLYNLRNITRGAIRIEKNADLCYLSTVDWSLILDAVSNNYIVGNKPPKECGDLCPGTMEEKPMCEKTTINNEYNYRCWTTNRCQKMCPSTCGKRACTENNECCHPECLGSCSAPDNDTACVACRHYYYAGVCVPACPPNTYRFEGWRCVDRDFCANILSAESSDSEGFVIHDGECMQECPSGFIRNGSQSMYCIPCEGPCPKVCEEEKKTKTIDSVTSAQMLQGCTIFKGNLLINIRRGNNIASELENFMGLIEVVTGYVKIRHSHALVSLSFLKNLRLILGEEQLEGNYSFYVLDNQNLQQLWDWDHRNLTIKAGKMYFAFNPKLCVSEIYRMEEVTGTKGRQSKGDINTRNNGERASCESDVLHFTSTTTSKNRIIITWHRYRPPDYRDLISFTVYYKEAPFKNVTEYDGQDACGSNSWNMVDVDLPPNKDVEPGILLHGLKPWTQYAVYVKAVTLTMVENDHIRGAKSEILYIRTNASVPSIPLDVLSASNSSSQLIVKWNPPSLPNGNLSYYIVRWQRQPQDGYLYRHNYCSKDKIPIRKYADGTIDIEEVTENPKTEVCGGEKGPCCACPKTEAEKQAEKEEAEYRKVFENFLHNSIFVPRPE
Chain of Insulin-like growth factor 1 receptor (Homo sapiens) (P08069 741-1367 limits assumed): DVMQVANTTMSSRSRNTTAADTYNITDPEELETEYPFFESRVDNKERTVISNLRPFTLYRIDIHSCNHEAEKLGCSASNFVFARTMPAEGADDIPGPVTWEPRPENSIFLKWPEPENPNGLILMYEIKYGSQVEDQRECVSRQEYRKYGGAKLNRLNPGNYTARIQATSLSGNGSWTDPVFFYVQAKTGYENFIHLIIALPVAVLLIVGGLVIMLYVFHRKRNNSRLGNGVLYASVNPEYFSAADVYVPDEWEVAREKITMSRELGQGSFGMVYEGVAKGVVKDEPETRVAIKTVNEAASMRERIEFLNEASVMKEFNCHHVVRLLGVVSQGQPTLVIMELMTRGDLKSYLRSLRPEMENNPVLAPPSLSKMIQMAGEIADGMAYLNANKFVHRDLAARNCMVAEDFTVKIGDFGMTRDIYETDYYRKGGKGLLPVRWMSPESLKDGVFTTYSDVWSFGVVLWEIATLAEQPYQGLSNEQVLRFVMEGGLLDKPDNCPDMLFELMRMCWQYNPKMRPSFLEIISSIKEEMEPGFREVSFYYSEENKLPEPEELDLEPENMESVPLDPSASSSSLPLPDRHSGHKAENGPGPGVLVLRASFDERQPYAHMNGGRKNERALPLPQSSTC

SMILES	residual activity [1]	residual activity [2]	residual activity [3]	residual activity [4]	residual activity [5]	residual activity [6]	residual activity [7]	residual activity [8]	residual activity [9]	residual activity [10]
CCN1/C(=C/C(C)=O)Sc2ccc(OC)cc21	75%	17%	4%	76%	71%	70%				
Nc1ncnc2c1c(-c1ccc(Oc3ccccc3)cc1)cn2C1CCCC1	97%	90%	44%	2%	1%	127%	1%	-2%	119%	107%
Nc1ncnc2c1cnn2-c1ccccc1	94%		83%	83%	68%	140%	96%	85%	129%	
O=C(NC(NC(=S)Nc1ccc(F)c([N+](=O)[O-])c1)C(Cl)(Cl)Cl)C(c1ccccc1)c1ccccc1 (centres undefined)	103%	83%	47%	80%	38%	76%			42%	94%
Cc1cc(C)c(/C=C2\C(=O)Nc3ccccc32)[nH]1		100%	77%	60%	25%		63%	40%		
NC(=O)c1cccc(-c2cc(Nc3ccc(OC(F)(F)F)cc3)ncn2)c1		84%	65%							
O=C(c1ccccc1)c1ccc(N2CCOCC2)cc1O		98%	77%	83%	75%	76%		93%	81%	
COc1ccc(-c2cnc3c(-c4ccsc4)cnn3c2)cc1		95%	83%	59%	76%	134%				
O=C1NC(=O)C(c2c[nH]c3ccccc23)=C1c1c[nH]c2ccccc12			69%		38%	128%				25%
Nc1nc(Nc2ccc(S(N)(=O)=O)cc2)nn1C(=O)c1c(F)cccc1F				71%	25%		75%	21%	105%	
CCOc1nc(NC(=O)Cc2cc(OC)ccc2OC)cc(N)c1C#N				78%	71%				130%	
COc1cc2nccc(Oc3ccc(NC(=O)Nc4cc(C)on4)c(Cl)c3)c2cc1OC				7%	2%	135%	5%	6%		
Cn1sc(=O)n(Cc2ccccc2)c1=O		77%		75%	64%	93%	89%	90%		
CCOC(=O)c1c(C)[nH]c(/C=C2\C(=O)Nc3ccccc32)c1C				77%	74%	119%	93%	97%		
O=C(Nc1nc2ccccc2n1CCN1CCOCC1)c1cccc([N+](=O)[O-])c1					77%					
O=S(=O)(NCCNC/C=C/c1ccc(Br)cc1)c1cccc2cnccc12		7%	0%		72%					78%
O=C(Nc1ccc(Cl)cc1)c1ccccc1NCc1ccncc1				80%	38%	125%				
N#C/C(=C\c1ccc(O)c(O)c1)C(=O)NCc1ccccc1			48%	78%	70%	144%	102%	80%	65%	
O=c1cc(N2CCOCC2)oc2c(-c3ccccc3)cccc12			54%	66%	58%	133%				
O=C1NC(=O)C(c2cn(CCCn3ccnc3)c3ccccc23)=C1Nc1ccccc1			52%	80%	65%	140%				50%

SMILES	residual activity [1]	residual activity [2]	residual activity [3]	residual activity [4]	residual activity [5]	residual activity [6]	residual activity [7]	residual activity [8]	residual activity [9]	residual activity [10]
O=c1c(-c2ccc(F)cc2)c(-c2ccncc2)[nH]n1-c1ccc(Cl)cc1			75%		61%			81%	73%	
O=C1Nc2ccccc2/C1=C\c1c(Cl)[nH]c2ccccc12		85%	61%	79%	27%			87%		
O=C1NC(=O)C(c2cn(CCCO)c3ncccc23)=C1c1cnccn1		69%	55%	66%	48%	138%	95%	96%	124%	
CN([C@@H](Cc1ccc(OS(=O)(=O)c2cccc3cnccc23)cc1)C(=O)N1CCN(c2ccccc2)CC1)S(=O)(=O)c1cccc2cnccc12			57%	86%	61%				182%	
COc1ccc(COc2ccc(Cc3cnc(N)nc3N)cc2OC)cc1					65%	128%			133%	
Nc1ncnc2[nH]nc(Nc3ccc(F)cc3)c12		78%	53%	37%	16%	127%	56%	11%	94%	98%
Nc1nccc(-c2c(-c3ccc(F)cc3)ncn2C2CCNCC2)n1		54%	36%		53%			43%	120%	
O=C1Cc2c([nH]c3ccc(Br)cc23)-c2ccccc2N1		60%	44%		28%				141%	92%
COc1cc2ncnc(Nc3cccc(Cl)c3)c2cc1OC				48%	13%	111%	40%	4%		110%
Cn1c2ccccc2c2c3c(c4c5ccccc5n(CCC#N)c4c21)CNC3=O		11%	8%	31%	9%	145%	69%	58%	104%	108%
COc1ccc(CNC(=O)Nc2ncc([N+](=O)[O-])s2)cc1				13%	12%		52%	54%	123%	105%
O=C1Cc2c([nH]c3ccc([N+](=O)[O-])cc23)-c2ccccc2N1				41%	28%		81%	81%	123%	
Fc1ccc(-c2nc3n(c2-c2ccncc2)CCS3)cc1			96%	95%	94%					
NCCNc1ncc(C(N)=O)c(Nc2cccc(C(F)(F)F)c2)n1		44%	7%	78%	22%	127%	64%	14%		112%
Nc1n[nH]c2nc3ccccc3nc12		96%	41%	75%	60%	121%		88%	132%	
COc1cc2c(cc1OC)-c1n[nH]c(Nc3cccc(F)c3)c1C2				22%	6%	105%	19%	2%	115%	109%
CCCCc1c(-c2ccc(O)cc2)[nH]c2nccnc12		34%	12%	64%	23%	131%	63%	64%		
CSc1nc(-c2ccc(F)cc2)c(-c2ccnc(NC(C)c3ccccc3)c2)[nH]1 (centres undefined)				85%	51%		102%	86%		
NC(=O)c1ccc(-c2nc(-c3ccc4c(c3)OCCO4)c(-c3ccccn3)[nH]2)cc1		95%	82%	68%	66%				137%	
